A1 inhib: inhibitors of A1; caspase activation, % (concentration not given with the values); AID 2241; 21,000 tested, 0.51% active; MEF A1-2A-BIM cells, caspase-Glo luminescence, 3 h; percent of clofoctol signal, DMSO as zero;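 active = most replicate scores above 10, or exactly half above 10 with mean activity above 10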;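 note: effector caspase 3 and 7 activity cleaving a DEVD luciferin substrate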
BJeLR viability: BJeLR cell viability reduction. viability loss activity score, % (no concentration beside the values). 30,000 tested, 0.64% active. BJeLR fibroblasts viability, CellTiterGlo ATP luminescence, 48 h; HRASV12, hTERT and SV40 LT/ST transformed; in the data active = viability loss activity score above about 50%;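 note: higher score means fewer live cells and less ATP luminescence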
The depositor's hits bear a star; x = no result given. Compounds with a hit are over-represented: about 0.86% of the library has one in this group of screens.

SMILES	A1 inhib	BJeLR viability
COc1ccc2c(c1OC)C(=O)O[C@H]2[C@H]1c2cc3c(cc2CCN1C)OCO3	1	-6
Cc1ccccc1OCCCn1cc(C(=O)C2CC2)c2ccccc21	x	7
c1cncc(C2N=C(c3cnccn3)NN2)c1 (stereo not drawn)	-3	-4
C[C@H]1O[C@@H](O[C@H]2C[C@@H](O)[C@]3(CO)C4C(CC[C@]3(O)C2)[C@@]2(O)CC[C@H](C3=CC(=O)OC3)[C@@]2(C)C[C@H]4O)[C@@H](O)[C@@H](O)[C@H]1O (stereo partly drawn)	-1	117*
CN1C(=O)NC(=O)/C(=C\C=C\c2ccco2)C1=O	0	-3
CC1(C)CC(=O)C2=C(C1)OC(N)=C(C(=O)OC(C)(C)C)C21C(=O)Nc2ccccc21 (stereo not drawn)	1	1
CN(C)C(=O)Oc1nnc(SCCS(=O)(=O)c2ccc(F)cc2)n1-c1ccccc1	0	-2
COc1ccc(CN2CCN(Cc3ccccc3C)CC2)cc1	1	-2
COc1cc(C2c3cc4c(cc3CC3COC(=O)C32)OCO4)cc(OC)c1OC (stereo not drawn)	3	64*
C[C@@H]1C(=O)O[C@H]2[C@H]1CC[C@@]1(C)C=CC(=O)[C@@]3(C)O[C@@]213	0	7
CC12CC[C@H]3C(CCC4(O)CC(O)CCC34O)C1(O)CCC2C1=CC(=O)OC1 (stereo partly drawn)	0	3
c1cncc(C2Nc3ccccc3-n3cccc32)c1 (stereo not drawn)	0	-3
CCC(C)[C@H]1C(=O)O[C@H](C(C)C)C(=O)N(C)[C@@H](C(C)CC)C(=O)O[C@H](C(C)C)C(=O)N(C)[C@@H](C(C)CC)C(=O)O[C@H](C(C)C)C(=O)N1C (stereo partly drawn)	86*	91*
COc1cc([C@@H]2c3cc4c(cc3[C@H](OC(C)=O)[C@H]3COC(=O)[C@@H]23)OCO4)cc(OC)c1OC	1	33
C[C@@H]1O[C@@H](O[C@H]2[C@H](O)[C@@H](O)[C@H](O[C@@H]3C=C4CC[C@@H]5C(CC[C@]6(C)[C@@H](c7ccc(=O)oc7)CC[C@]56O)[C@@]4(C)CC3)O[C@@H]2CO)[C@H](O)[C@H](O)[C@H]1O (stereo partly drawn)	2	125*
CCOC(=O)c1c(C)n(C(C)C)c2ccc(OC(=O)c3ccccc3)cc12	1	-4
CO/C1=C/C(C)=C/[C@@H](C)[C@@H](O)[C@@H](C)C/C(C)=C/C=C\[C@H](OC)[C@@H]([C@@H](C)[C@@H](O)[C@H](C)[C@@]2(O)C[C@@H](O)[C@H](C)[C@@H](C(C)C)O2)OC1=O	0	52*
CC(C)(C)c1cc(C=C(C#N)C#N)cc(C(C)(C)C)c1O	-2	71*
COC[C@H]([C@@H](O)[C@@H](O)C(=O)NCC[C@@H](C)c1nc(/C=C/C[C@H]2OC3(C[C@H](O)[C@H]2C)OC([C@@H](C[C@@H](O)[C@@H](C)[C@@H](O)[C@@H](C)/C=C(C)/C(C)=C/C=C/C(C)=C\C#N)OC)[C@@H](OP(=O)(O)O)C3(C)C)co1)N(C)C (stereo partly drawn)	-3	69*
CCOc1ccccc1C1NC(=S)NC(c2ccccc2OCC)C12C(=O)NC(=O)NC2=O (stereo not drawn)	x	0
O=C(c1noc2c1COc1ccccc1-2)N1CCC2(CC1)OCCO2	-6	42
CCN(CC)c1nc2ccccc2c(=O)n1-c1ccccc1	0	-4
C=CC/C=C\C/C=C\CCCCCCCc1cc(O)cc(O)c1	0	x
COc1ccccc1CN1CCN(Cc2ccccc2)CC1	0	2
CC(=O)NC1C(OC2OC(CC(O)C3OC(n4ccc(=O)[nH]c4=O)C(O)C3O)C(O)C(O)C2NC(=O)/C=C/CCCCCCCCCC(C)C)OC(CO)C(O)C1O (stereo not drawn)	3	10
SMILES	A1 inhib	BJeLR viability
CCOc1ccc(C(Nc2ccccc2)P2(=S)OCCCO2)cc1 (stereo not drawn)	x	2
C[C@]12CC[C@H](O)C[C@H]1CC[C@@H]1[C@@H]2CC[C@]2(C)[C@@H](C3=CC(=O)OC3)CC[C@]12O	-1	91*
CN(C)C(=O)Oc1cccc(N)c1	1	0
COC1CC(OC2CCC3(C)C(CCC4(O)C3CC(OC(=O)c3ccccc3)C3(C)C(O)(C(C)=O)CCC43O)C2)OC(C)C1OC1CC(OC)C(OC2OC(C)C(O)C(OC)C2O)C(C)O1 (stereo not drawn)	0	-7
COC[C@H]1OC(=O)c2coc3c2[C@@]1(C)C1=C(C3=O)[C@@H]2CCC(=O)[C@@]2(C)C[C@H]1OC(C)=O	62*	4
CCOc1cc(CN2CCN(C(=O)COc3ccc(C)cc3)CC2)ccc1OC	0	-3
C/C=C(/C)C(=O)O[C@H]1C(C)=C2[C@H]([C@@H]1OC(=O)CCCCCCC)[C@@](C)(OC(C)=O)C[C@H](OC(=O)CCC)[C@@]1(O)[C@H]2OC(=O)[C@@]1(C)O	12*	33
COc1cc([C@@H]2c3cc4c(cc3[C@@H](O)C3COC(=O)C32)OCO4)cc(OC)c1O (stereo partly drawn)	3	50*
CC(=O)O[C@H]1C[C@H](O[C@H]2[C@@H](O)C[C@H](O[C@H]3[C@@H](O)C[C@H](O[C@H]4CC[C@@]5(C)C(CCC6C5C[C@@H](O)[C@]5(C)[C@@H](C7=CC(=O)OC7)CC[C@]65O)C4)O[C@@H]3C)O[C@@H]2C)O[C@H](C)[C@H]1O[C@@H]1O[C@H](CO)[C@@H](O)[C@H](O)[C@H]1O (stereo partly drawn)	0	109*
C/C=C(\C)C(=O)OC1C(C)=C2C(C1OC(=O)CCCCCCC)C(C)(OC(C)=O)CC(OC(=O)CCC)C1(O)C2OC(=O)C1(C)O (stereo not drawn)	2	15
CN(C)c1ccc(/C=C/C=C2/C(=O)NC(=O)N(c3ccccc3)C2=O)cc1	x	60*
C[C@H]1CC[C@@H]2[C@@H](C)[C@H]3[C@H](C[C@H]4[C@@H]5CC=C6C[C@@H](O[C@@H]7O[C@H](CO)[C@H](O)[C@H](O[C@@H]8O[C@H](CO)[C@@H](O)[C@H](O)[C@H]8O)[C@H]7O[C@@H]7O[C@@H](C)[C@H](O)[C@@H](O)[C@H]7O)CC[C@]6(C)[C@H]5CC[C@]34C)N2C1	-1	-1
C[C@@H]1O[C@@H](O[C@H]2C[C@@H](O)[C@]3(CO)C4C(CC[C@]3(O)C2)[C@@]2(O)CC[C@H](C3=CC(=O)OC3)[C@@]2(C)C[C@H]4O)[C@H](O)[C@H](O)[C@H]1O (stereo partly drawn)	1	119*
CC1OC(O[C@H]2C[C@@H](O)[C@]3(CO)[C@H]4[C@H](O)C[C@]5(C)[C@@H](C6=CC(=O)OC6)CC[C@]5(O)[C@@H]4CC[C@]3(O)C2)C(O)C(O)C1O (stereo partly drawn)	2	100*
S=C(Nc1ccccc1)N1CCCCC1c1cccnc1 (stereo not drawn)	1	-7
CO[C@H]1[C@H](O)[C@H](O[C@H]2CC[C@]3(C)C4CC[C@]5(C)[C@H](C6=CC(=O)OC6)CC[C@]5(O)C4CC[C@@H]3C2)O[C@@H](C)[C@@H]1O[C@@H]1O[C@H](CO[C@@H]2O[C@H](CO)[C@@H](O)[C@H](O)[C@H]2O)[C@@H](O)[C@H](O)[C@H]1O (stereo partly drawn)	-1	100*
Cc1cc(Br)c(NC(=O)C2C(C)(C)C2(C)C)c(Br)c1	0	-2
CC(=O)OC1CCC2(C)C(CC[C@@H]3[C@@H]2CCC2(C)C(C4=CC(=O)OC4)CCC32O)C1 (stereo partly drawn)	0	89*

Screening data as filed in PubChem.
